Test results from PubChem BioAssay (NCI).
Compounds without any hit were thinned out: in the full panel of roughly 79,000, 15% have a hit. The source made the active and inactive calls. Cut-off read from the data, not from the text of the source: active = growth inhibition above about 70%; inactive = the rest.

Assay: NCI Yeast Anticancer Drug Screen. Data for the mec2-1 strain (AID 157)
Conditions: S. cerevisiae mec2-1 strain, at 50.0 µM, hits give high values
Protocol: Growth inhibition of yeast strains with defined genetic alterations is measured as a screen for potential anti-cancer activity. Selected strains with alterations in DNA damage repair or cell cycle control were exposed to compounds and growth inhibition was measured relative to vehicle treated controls. The strain used in this assay is mec2-1

SMILES | growth inhibition
CC1NCCc2cc(O)c(O)cc21 (stereo not given) | 6.3% (inactive)
OC1[C@@H]2[C@@H](O)CCCN2C[C@@H](O)[C@H]1O (stereo not given in full) | -93% (inactive)
O=[N+]([O-])c1cc(Br)c(O)c(Br)c1 | 18.8% (inactive)
O=C(OCC1CCCN2CCCCC12)c1ccncc1 (stereo not given) | 2.9% (inactive)
NC(Cc1ccc(O)c(F)c1)C(=O)O (stereo not given) | -40.4% (inactive)
CC1CC(O)C(=O)C(O[C@@H]2C[C@@H]3CC[C@@H]4[C@H](CC[C@]5(C)C(C6=CC(=O)OC6)CC[C@]45O)[C@@]3(C=O)C[C@H]2O)O1 (stereo not given in full) | 8.5% (inactive)
[C-]#[O+].[C-]#[O+].[C-]#[O+].[C-]#[O+].[C-]#[O+].[C-]#[O+].[C-]#[O+].[C-]#[O+].[C-]#[O+].[CH2-]C.[Co].[Co].[Co] | 9.9% (inactive)
NC(Cc1ccc(O)c(O)c1)c1ccccc1 (stereo not given) | 4.2% (inactive)
CCCCCCCC(=O)[O][Pb]([CH2]C)([CH2]C)[CH2]C | -29.2% (inactive)
CS(=N)(=O)CCC(N)P(=O)(O)O (stereo not given) | -37.6% (inactive)
Cc1ccc(O)cc1C | 14.1% (inactive)
CC1=C(C)C(=O)O[C@@H]([C@](C)(O)[C@]2(O)CC[C@@]3(O)[C@@H]4C[C@H]5O[C@]56CC=CC(=O)[C@]6(C)[C@H]4CC[C@]23C)C1 | 64.7% (inactive)
CC/C=C/C1(C(C)C)C(=O)NC(=O)NC1=O (tested in a mixture with another compound) | 0.35% (inactive)
O=C(CCN1CC=C(c2ccccc2)CC1)c1ccc(F)cc1 | 51.5% (inactive)
CC(=O)[CH-]C(C)=O.F[P-](F)(F)(F)(F)F.[Co+3].[NH-]CC[NH-].[NH-]CC[NH-] | -15.4% (inactive)
CO[C@H]1C=CC2=CCN3CCC4=C(CC(=O)OC4)[C@]23C1 | -18.9% (inactive)
CCOC(=O)COc1cc(Cl)c(S(=O)(=O)F)cc1Cl | 92.3% (active)
CCOC(=O)C1C(c2ccco2)C2(C#N)C(=N)OC1(C)C2(C#N)C#N (stereo not given) | 12.3% (inactive)
O=[As](O)(O)c1ccc(N=Nc2ccccc2)cc1 | -14.2% (inactive)
O=C(C/C(=N/O)C(=O)NC1=C(Cl)C(=O)c2ccccc2C1=O)CC(c1ccccc1)c1c(O)c2ccccc2oc1=O (stereo not given) | 81.1% (active)

SMILES | growth inhibition
O=C(O)C1CCCN1[N+](=O)[O-] (stereo not given) | -5.95% (inactive)
O=C1/C(=C\c2ccc([N+](=O)[O-])cc2)N2CCC1CC2 | 5.3% (inactive)
Clc1ccc(C(c2ccccc2Cl)C(Cl)(Cl)Cl)cc1 (stereo not given) | -7.8% (inactive)
CC(=O)OC(C)(C)/C=C/C(=O)[C@](C)(O)[C@H]1[C@H](O)C[C@@]2(C)[C@@H]3CC=C4[C@@H](C[C@H](O)C(=O)C4(C)C)[C@]3(CO)C(=O)C[C@]12C | -12.9% (inactive)
COC(=O)C1=CCCN(C)C1 | -0.6% (inactive)
COc1ccc2c(c1)C1(C)CCN(C)CC(C1)C2O (stereo not given) | 13.6% (inactive)
[C-]#[O+].[C-]#[O+].[C-]#[O+].[W].c1ccc([PH+](CC[PH+](c2ccccc2)c2ccccc2)CC[PH+](c2ccccc2)c2ccccc2)cc1 | -18.7% (inactive)
COc1cc(C2c3cc4c(cc3C(O)[C@H]3COC(=O)[C@@H]23)OCO4)cc(OC)c1O (stereo not given in full) | -28.7% (inactive)
CN1[C@@H](CC(=O)c2ccccc2)CCC[C@H]1CC(=O)c1ccccc1 | 5.4% (inactive)
CCOP(=O)(O)OCC | -20.4% (inactive)
O=N[O-].[Co].[NH-]CC[NH-].[NH-]CC[NH-].[NH2-] | 7.5% (inactive)
OC1C2CCC1C(N1CCOCC1)CC2 (stereo not given) | 3.85% (inactive)
CC(O)CN(CCN(CC(C)O)CC(C)O)CC(C)O.[Cl-].[Zn+2] (stereo not given) | 9.25% (inactive)
C1=CC2CCC1C2 | 3.75% (inactive)
CCOP(=S)(Oc1ccccc1[N+](=O)[O-])c1ccccc1 (stereo not given) | 7.4% (inactive)
O=C(O)C(Oc1nc(=S)[nH]c(=S)[nH]1)(c1ccc(Cl)cc1)c1ccc(Cl)cc1 | 6.55% (inactive)
ClC1CC2CC1C1CNCC21 (stereo not given) | -14.6% (inactive)
CSC(=S)N(C)c1nc(=[N+](C)C)ss1 | -1.2% (inactive)
[C-]#[O+].[C-]#[O+].[C-]#[O+].[Mo].c1ccc(P(CC[PH+](CC[PH+](CC[PH+](c2ccccc2)c2ccccc2)c2ccccc2)c2ccccc2)c2ccccc2)cc1 (stereo not given) | 27.5% (inactive)
COc1ccc2c(c1O)CN1CCc3cc4c(cc3C1C2)OCO4 (stereo not given) | 22.1% (inactive)
